In PubChem BioAssay AID686960 (The Scripps Research Institute Molecular Screening Center, 2013):
The list shows a part of the results. Values without a mark were called inactive. Calls of active or inactive are those of the source. No stated cut-off is given here; in the data, active means IC50 below about 10 µM; inactive means the rest.

experiment: inhibitors of DNA CAG/GTC TO-PRO-1 complex, dose response, counter-screen for rCAG RNA repeat binder project, biochemical, fluorescence, TO-PRO-1 dye (AID 686960); conditions: DNA CAG/GTC duplex TO-PRO-1 dye displacement fluorescence

SMILES | IC50
CO/N=C(\C(=O)N[C@@H]1C(=O)N2C(C(=O)O)=C(COC(C)=O)CS[C@H]12)c1csc(N)n1 (stereo in doubt) | 9.89 µM (active)
Cc1ccc(S(=O)(=O)N2[C@@H](c3ccc(Br)cc3)C(C(=O)O)=C[C@H]2CC2CCCC2)cc1 | 11.6 µM
Cc1ccc(C(C)C)c(OCCSc2nc3ccccc3n2CC(=O)O)c1 | > 29.9 µM
COc1ccc(Cc2nnc(SCC(=O)Nc3ccc(C)c(Cl)c3)[nH]c2=O)cc1 | 24.2 µM
CC(C)c1ccc(CC(=O)N2CCC2(C)C(=O)NS(=O)(=O)c2ccc(C(C)(C)C)cc2)cc1 (stereo unspecified) | > 29.9 µM
CC1(C(=O)NS(=O)(=O)c2ccc3ccccc3c2)CCN1C(=O)C1(c2ccc(Cl)cc2)CCC1 (stereo unspecified) | 21.2 µM
O=C(Cc1ccccc1)Nc1ccc(C(=O)Nc2ccccc2C(=O)O)cc1 | > 29.9 µM
O=C(O)c1ccc(NN=CC2=C(N3CCOCC3)/C(=C/c3ccccc3)CC2)cc1 | 11 µM
COc1ccc(C(=O)Nc2cccc(/C=C(/CCC(=O)O)c3nc4ccccc4s3)c2)cc1 | 14.2 µM
Cc1noc(NS(=O)(=O)c2ccc(NC(=O)c3oc4ccc(F)cc4c3C)cc2)c1C | 16.5 µM
CC(C)(C)C1C/C(=C/c2ccco2)C(=O)/C(=C/c2ccco2)C1 (stereo unspecified) | > 29.9 µM
